Screens: PubChem BioAssay, National Center for Advancing Translational Sciences (NCATS)
TDP1 inh – inhibitors of human tyrosyl-DNA phosphodiesterase TDP1 | Q9NUW8 | AID 485290 | recombinant TDP1, AlphaScreen DNA substrate cleavage | Potency, µM (series often up to 130 µM), inactives show top-dose activity change, negative = inhibition, actives largely listed as inhibitors | hit rate 0.28% among 350,000; note: % is set by controls: 0 for no effect and ±100 for the full control effect; nearly all actives have a fitted effect of over 40% in size
Target sequence (Q9NUW8 whole entry, looked up): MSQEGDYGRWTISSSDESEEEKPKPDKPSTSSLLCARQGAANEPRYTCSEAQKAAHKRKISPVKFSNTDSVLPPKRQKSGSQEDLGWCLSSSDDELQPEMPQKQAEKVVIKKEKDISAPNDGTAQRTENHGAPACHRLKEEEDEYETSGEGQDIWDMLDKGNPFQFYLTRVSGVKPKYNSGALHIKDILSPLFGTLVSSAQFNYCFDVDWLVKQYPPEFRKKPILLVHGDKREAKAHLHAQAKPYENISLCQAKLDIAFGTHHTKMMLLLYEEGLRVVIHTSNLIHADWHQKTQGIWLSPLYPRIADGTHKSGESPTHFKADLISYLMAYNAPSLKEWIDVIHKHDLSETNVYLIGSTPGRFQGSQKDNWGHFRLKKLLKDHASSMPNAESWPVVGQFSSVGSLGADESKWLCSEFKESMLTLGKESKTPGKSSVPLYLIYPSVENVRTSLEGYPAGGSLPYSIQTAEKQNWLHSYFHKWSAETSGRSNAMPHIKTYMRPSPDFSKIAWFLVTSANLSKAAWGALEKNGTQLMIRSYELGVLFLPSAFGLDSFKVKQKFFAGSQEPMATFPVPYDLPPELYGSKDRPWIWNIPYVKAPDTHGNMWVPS
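Compounds were preincubated with Tdp1 (1 nM final) for 15 min at room temperature before substrate (15 nM final) started a 5 min reaction; beads (10 ug/ml final) were then added for 10 min before AlphaScreen detection.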
DT40 TDP1 no CPT – qHTS for Inhibitors of human tyrosyl-DNA phosphodiesterase 1 (TDP1): qHTS in cells in absence of CPT; Potency, µM (highest dose often 46.2 µM), inactives show at the highest dose activity change, negative = growth inhibition, usual class: inhibitors; hit rate 15% among 420,000; DT40 Tdp1-/- hTDP1 cells, no CPT, ATP luminescence, 48 h; note: % is set by controls: 0 for no effect and ±100 for the full control effect; nearly all actives have a fitted effect of over 55% in size
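Chicken DT40 Tdp1-/- cells complemented with human TDP1, screened without camptothecin (DMSO vehicle only), 400 cells/well. Compounds pin-transferred, cells incubated at 37 °C for at least 48 hr. Growth read as ATP-dependent luminescence (CellTiter-Glo, 30 min at RT).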
TDP1 cell CPT – growth inhibition of DT40 Tdp1-/-;hTDP1 cells with camptothecin (screen for TDP1 inhibitors); Potency, µM (doses to about 46.2 µM), inactives show at the highest dose activity change, negative = growth inhibition, most hits filed as inhibitors; AID 686979; hit rate 12% among 420,000; chicken DT40 Tdp1-/-;hTDP1 cells + 20 nM CPT, ATP luminescence, 48 h; note: % is set by controls: 0 for no effect and ±100 for the full control effect; nearly all actives have a fitted effect of over 55% in size
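Chicken DT40 Tdp1-/- cells stably complemented with human TDP1 were seeded at 400 cells/well in medium containing 20 nM camptothecin, exposed to pin-transferred compounds, and grown at 37 °C for at least 48 hr. Viability was read as ATP luminescence.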
ClpP mod – qHTS Assay for Activators of ClpP | ATP-dependent Clp protease proteolytic subunit (Bacillus subtilis (strain 168)), P80244 | purified B. subtilis ClpP, FRET peptide cleavage, 20 min | Potency, µM (series often up to 57.5 µM), without a hit: top-dose activity change, negative = active | hit rate 1.9% among 340,000 | AID 651965, 2013; active = well fitted falling curve with a large enough effect; inconclusive = small, poorly fitted or top-dose-only effect; inactive = no such curve, though single readings can be large or run the other way; note: the source files actives as falling curves though it sought activators and does not explain the sign; nearly all actives have a fitted effect of over 65% in size
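Purified B. subtilis ClpP, 10 microg/mL final in Tris/HCl pH8 with KCl, BSA, glycerol and Tween-20, cleaved an Abz/nitrotyrosine-quenched decapeptide. Fluorescence (ex 320, em 430) was read at 0 and 20 min at room temperature. Delta was normalized to 5.8 microM ADEP and DMSO/no-enzyme controls.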
* marks the source's active call; other numbers are inactive results; [ ] = another dose, or the depositor's remark. Shown are actives, neighbours in structure and some others; about 17% of the full set was active somewhere. Unless noted, calls come from the whole dose curve; as a rule, active = well fitted curve in the direction sought with a large enough effect; inconclusive = small, poorly fitted or top-dose-only effect, or another doubt; inactive = no such curve, though single readings can be large; an effect the other way counts as inactive or inconclusive. Potency is the fitted concentration of half-maximal effect.

Results for COc1cc(C(CC(=O)NCc2ccccc2)N2Cc3ccccc3C2=O)cc(OC)c1OC (centres undefined) ?
TDP1 inh: 6%; DT40 TDP1 no CPT: -29%; TDP1 cell CPT: -21%; ClpP mod: 1%

Results for O=[N+]([O-])c1ccc(/C=N/NC(=S)Nc2ccc(Cl)cc2Cl)s1 ?
TDP1 inh: 4%; DT40 TDP1 no CPT: 5.2µM*; TDP1 cell CPT: 5.8µM*; ClpP mod: 0%

What do the screens show for `CC(C)(C)OC(=O)Cc1nnc(-c2nc3ccccc3[nH]2)o1`?
TDP1 inh: -12%

How did CC1Sc2ccc(C(=O)N(CCc3ccccc3)Cc3ccccc3)cc2NC1=O (centres undefined) do in these assays?
DT40 TDP1 no CPT: inconclusive; TDP1 cell CPT: 21µM*; ClpP mod: -1%

What do the screens show for `CCOC(=O)N1CCN(C(=O)c2cc(COc3ccc4ncccc4c3)on2)CC1`?
TDP1 inh: 4%; DT40 TDP1 no CPT: 6.5µM*; TDP1 cell CPT: 6.5µM*

What do the screens show for `O=C(COC(=O)c1ccc(S(=O)(=O)NCc2ccco2)cc1)c1ccccc1`?
TDP1 inh: 0%; DT40 TDP1 no CPT: -19%; TDP1 cell CPT: 10%; ClpP mod: 0%

Results for COc1ccccc1NC(=O)Nc1ccccc1N1CCOCC1 ?
DT40 TDP1 no CPT: -3%; TDP1 cell CPT: -10%

How did Cc1cccc(-c2nnc(-c3ccc(N)cc3)o2)c1 do in these assays?
TDP1 inh: -4%; DT40 TDP1 no CPT: -28%; TDP1 cell CPT: -14%; ClpP mod: 28µM*

What do the screens show for `O=C(c1ccc(S(=O)(=O)N2CCCCC2)cc1)N1CCCC(C(F)(F)F)C1` (centres undefined)?
TDP1 inh: 0%; DT40 TDP1 no CPT: inconclusive; TDP1 cell CPT: -21%; ClpP mod: 1%

What do the screens show for `CN1CCN(CCCNC(=O)c2cn(C3CCCCC3)c(=O)c3c2c2ccccc2n3C)CC1`?
TDP1 inh: 4%; DT40 TDP1 no CPT: -11%; TDP1 cell CPT: -11%; ClpP mod: inconclusive

What do the screens show for `Cc1ccc(/C=C2/NC(=O)N(Cc3ccccc3)C2=O)o1`?
TDP1 inh: 5%; DT40 TDP1 no CPT: 23µM*; TDP1 cell CPT: 16µM*; ClpP mod: -2%

What do the screens show for `CCC(CCc1ccccn1)C(=O)c1ccccc1` (centres undefined)?
DT40 TDP1 no CPT: -22%; TDP1 cell CPT: -22%; ClpP mod: 0%

Results for CNC(=S)N1CCN(CCNC2=CC(=O)CC(C)(C)C2)CC1 ?
TDP1 inh: -3%; DT40 TDP1 no CPT: 14%; TDP1 cell CPT: 5%; ClpP mod: 2%

Results for O=C(c1cc2ccccc2o1)N1CCN(S(=O)(=O)c2ccccc2)CC1 ?
TDP1 inh: 1%; DT40 TDP1 no CPT: -21%; TDP1 cell CPT: 12µM*; ClpP mod: 1%

How did C=C(C#N)C(=O)OCC do in these assays?
TDP1 inh: 14%

Results for CCc1ccccc1OCC(=O)OCC(=O)N1CC(=O)Nc2ccccc21 ?
TDP1 inh: -3%; DT40 TDP1 no CPT: 8%; TDP1 cell CPT: -3%; ClpP mod: -2%

What do the screens show for `CCOC(=O)C1(CCc2ccccc2)CCN(Cc2nccn2CC)CC1`?
DT40 TDP1 no CPT: 18µM*; TDP1 cell CPT: inconclusive

How did CCCCCCCCN1[C@@H](CC(=O)O)c2ccc(/C=C/C(=O)O)cc2S1(=O)=O do in these assays?
DT40 TDP1 no CPT: inconclusive; TDP1 cell CPT: inconclusive; ClpP mod: -11%

How did CC(O)CNc1nc(N)[nH]c(=O)c1N=Nc1ccccc1 (centres undefined) do in these assays?
DT40 TDP1 no CPT: 3%; TDP1 cell CPT: 19%; ClpP mod: 2%

What do the screens show for `O=C(NCCS(=O)(=O)N1CCN(c2ccccc2F)CC1)C(c1ccccc1)c1ccccc1`?
TDP1 inh: 2%; DT40 TDP1 no CPT: -20%; TDP1 cell CPT: -7%; ClpP mod: 0%

What do the screens show for `Cc1ccc(CNC(=O)c2cc3c(s2)-c2ccccc2SC3)cc1`?
TDP1 inh: 0%; DT40 TDP1 no CPT: -23%; TDP1 cell CPT: -4%; ClpP mod: 109%

What do the screens show for `Cc1ccc(NC(=S)Nc2cccc3cnccc23)cc1`?
TDP1 inh: 5%; DT40 TDP1 no CPT: 16µM*; TDP1 cell CPT: inconclusive; ClpP mod: -2%

What do the screens show for `CCOC(=O)N(C)c1c(CC)nc2c(OCc3ccccc3)cccn12`?
DT40 TDP1 no CPT: 23µM*; TDP1 cell CPT: 21µM*; ClpP mod: -1%

What do the screens show for `COc1ccc(C(=O)c2cn(Cc3cccc(C)c3)c3cc4c(cc3c2=O)OCO4)cc1`?
TDP1 inh: 7%; DT40 TDP1 no CPT: 26µM*; TDP1 cell CPT: 16µM*; ClpP mod: 0%

How did COc1ccc(C2C(C(=O)NCCCN3CCOCC3)c3ccccc3C(=O)N2c2ccc(OC)cc2)cc1 (centres undefined) do in these assays?
TDP1 inh: -3%; DT40 TDP1 no CPT: -16%; TDP1 cell CPT: -8%

How did Clc1ccc2c(c1)C(N1CCNCC1)Cc1ccccc1S2 (centres undefined) do in these assays?
TDP1 inh: 7%; DT40 TDP1 no CPT: 23µM*; TDP1 cell CPT: inconclusive; ClpP mod: -8%

Results for N#Cc1ccc(COc2ccc(CCO)cc2-n2nc3ccccc3n2)cc1 ?
TDP1 inh: 4%; DT40 TDP1 no CPT: 16µM*; TDP1 cell CPT: inconclusive; ClpP mod: inconclusive

How did CC(=S)/C=C1\Sc2ccccc2N1C do in these assays?
TDP1 inh: 5%; DT40 TDP1 no CPT: 23µM*; TDP1 cell CPT: 15µM*; ClpP mod: -1%

How did CCOC(=O)N(C)c1c(CC)nc2c(OCc3ccc(S(C)(=O)=O)cc3)cccn12 do in these assays?
DT40 TDP1 no CPT: -20%; TDP1 cell CPT: -20%; ClpP mod: 1%

Results for CC(C)(Cc1ccc(O)cc1)NC(=O)CC(=O)N/N=C/c1ccc(Cl)cc1 ?
DT40 TDP1 no CPT: 18µM*; TDP1 cell CPT: inconclusive; ClpP mod: 1%

How did O=C(Nc1ccccc1N1CCN(C(=O)c2ccccc2)CC1)c1ccc([N+](=O)[O-])o1 do in these assays?
TDP1 inh: 13%; DT40 TDP1 no CPT: 15µM*; TDP1 cell CPT: 21µM*

How did Cc1nnc(NC(=O)c2oc3ccccc3c2C)s1 do in these assays?
TDP1 inh: 1%; DT40 TDP1 no CPT: -1%; TDP1 cell CPT: inconclusive; ClpP mod: -1%
